Compounds without any hit were thinned out: in the full panel of roughly 79,000, 15% have a hit. The source made the active and inactive calls. No stated cut-off is given here; in the data, active means growth inhibition above about 70%; inactive means the rest.
What was measured:
[1] = NCI Yeast Anticancer Drug Screen. Data for the rad50 strain (AID 155);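 further: 0% = growth of vehicle-only cultures of the same strain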; details: S. cerevisiae rad50 strain growth inhibition; at 50.0 µM; hits give high values
Outline: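 Inhibition values express reduced yeast growth in compound-treated cultures relative to vehicle-treated controls.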

[2] = NCI Yeast Anticancer Drug Screen. Data for the mec2-1 strain (AID 157); details: S. cerevisiae mec2-1 strain, at 50.0 µM, hits give high values
Outline: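 Test agents were screened against the mec2-1 yeast strain, with defined DNA repair or cell cycle alteration. Growth was scored as inhibition against vehicle-only controls.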

[3] = NCI Yeast Anticancer Drug Screen. Data for the sgs1 mgt1 strain (AID 161);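 further: 0% = growth of cultures given vehicle only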; details: S. cerevisiae sgs1 mgt1 strain, at 50.0 µM, hits give high values
Outline: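 Test agents were incubated with a DNA-repair-mutant yeast strain. Growth was then read and compared against vehicle-treated controls.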

[4] = NCI Yeast Anticancer Drug Screen. Data for the cln2 rad14 strain (AID 165);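 further: 0% = growth equal to vehicle treated cultures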; details: S. cerevisiae cln2 rad14 strain, at 50.0 µM, hits give high values
Outline: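 Growth of compound-exposed yeast (cln2 rad14 genotype) measured and expressed as inhibition relative to vehicle.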

[5] = NCI Yeast Anticancer Drug Screen. Data for the bub3 strain (AID 167); details: S. cerevisiae bub3 mutant strain, at 50.0 µM, hits give high values
Outline: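 Steps: expose the mutant yeast strain to compound; grow alongside vehicle-treated cultures; measure growth; express inhibition against the vehicle cultures.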

[6] = NCI Yeast Anticancer Drug Screen. Data for the mlh1 rad18 strain (AID 175); details: S. cerevisiae mlh1 rad18 strain growth inhibition; at 50.0 µM; hits give high values
Outline: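 In this whole-cell yeast screen, a strain with altered DNA damage repair is challenged with compound, and its growth is measured against matched vehicle-treated controls.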

Measured: growth inhibition

OCCN(CCO)CCCNc1ccnc2cc(Cl)ccc12
inactive: [1] -22.6% | [2] -2% | [3] -0.65% | [4] -39.9% | [5] -12.8% | [6] 5.2%

O=C(O)c1ccc(N2C(=O)c3ccccc3C2=O)cc1
inactive: [1] -19.1% | [2] 4.8% | [3] 1.95% | [4] -10.1% | [5] -18.3% | [6] 41.9%

CCCCCCCC/C=C\CCCCCCCC(N)=O
inactive: [1] -20.9% | [2] -34.6% | [3] -11.5% | [4] -53% | [5] -21.1% | [6] -50%

O=C(CCOP(=O)(NCCCl)NCCCl)c1ccccc1
inactive: [1] 5.2% | [2] -14.8% | [3] 0.25% | [4] 7.25% | [5] -11.7% | [6] 24%

C=C(C)C(=O)O[C@H]1C[C@@]23O[C@@H]2CCC(=C[C@H]2OC(=O)C(=C)[C@H]12)COC3O (stereo partly specified)
inactive: [1] 16.8% | [2] -12.6% | [3] 14.8% | [4] 9.45% | [5] 7.7% | [6] -22.8%

CCOC(OCC)C(N)=O
inactive: [1] 2.75% | [2] -12.1% | [3] -1.6% | [4] 11.3% | [5] -6.3% | [6] 2.65%

C=CC(C)(C)/C=C/C=O
inactive: [1] -18.8% | [2] -15.1% | [3] -12.1% | [4] 5.65% | [5] 24.6% | [6] -32.1%

CCCCCCCCCCCCOc1ccc(F)cc1C
inactive: [1] 6% | [2] -1.15% | [3] 0.45% | [4] 4.6% | [5] 10.7% | [6] 13.4%

O=P(O)(c1cc(Cl)cc(Cl)c1)c1cc(Cl)cc(Cl)c1
inactive: [1] 2.05% | [2] -7.45% | [3] 10.2% | [4] -5.1% | [5] -7.1% | [6] -4.5%

NC(=S)NNC(=O)c1ccc([N+](=O)[O-])cc1
inactive: [1] 10.4% | [2] 18.9% | [3] -3.1% | [4] -17.9% | [5] 1.35% | [6] 36.9%

CCCCCCCCS(N)(=O)=O
inactive: [1] 0.8% | [2] -15.2% | [3] -4.1% | [4] -11.4% | [5] -2.55% | [6] -8.95%

O=C=Nc1ccc(Cl)c(Cl)c1
inactive: [1] -19.9% | [2] -29.4% | [3] -43% | [4] -9.1% | [5] -13.7% | [6] -19.1%

NC(=O)N/N=C1\CC2CC1C1CCCC21 (stereo unspecified)
inactive: [1] 8.05% | [2] 5.35% | [3] -1.75% | [4] -0.5% | [5] -8.9% | [6] 15.3%

O=C(NCC1(c2ccc3c(c2)OCO3)OCCO1)c1ccccc1[N+](=O)[O-]
inactive: [1] 20% | [2] -4.1% | [3] -2.1% | [4] -42.6% | [5] -5.75% | [6] 2.6%

COC(=O)c1c(C)cc(C)c(C(C)=O)c1O
inactive: [1] -16.9% | [2] -14.8% | [3] 0% | [4] -18.7% | [5] 0.75% | [6] -16.1%

CCC(=O)OC1(c2ccccc2)C(CN(C)C)CCCC1CN(C)C (stereo unspecified)
inactive: [1] -11.2% | [2] -17.6% | [3] -22.2% | [4] -47.9% | [5] 2.85% | [6] -14.9%

CC(=O)OC1Cc2ccccc2C(OC(C)=O)Cc2ccccc21 (stereo unspecified)
inactive: [1] 29.6% | [2] 7.4% | [3] -1.25% | [4] 1.6% | [5] 18.4% | [6] 0.05%

O=c1[nH]c(=O)c2c(Cl)cccc2[nH]1
inactive: [1] 7.2% | [2] 9.9% | [3] 5.35% | [4] -22% | [5] -2.7% | [6] -4.1%

C/C(=N/NS(=O)(=O)c1ccc(N)cc1)c1ccccc1
inactive: [1] 9.9% | [2] -14.8% | [3] 1.45% | [4] 15.6% | [5] -41.4% | [6] -17.8%

CCOc1c(Cc2ccccc2)c(=O)n2c3ccccc3n3c(=O)n(C)c(=O)c1c23
inactive: [1] -5.8% | [2] -22.4% | [3] -54.2% | [4] 11.8% | [5] -12.8% | [6] -25%

CSc1ccc(NC(=S)SCc2ccc3c(c2)OCO3)cc1Cl
active: [1] 95.7% | [2] 98.6% | [3] 98% | [4] 84.3% | [5] 97.5% | [6] 97.2%

COc1ccc(/C=C/c2ccc3ccccc3n2)cc1
inactive: [1] 3.3% | [2] -20.6% | [3] 1.65% | [4] -46.1% | [5] 9.45% | [6] -16%

C1=Cc2c3c(c4c(c2C1)C=CC4)C=CC3
inactive: [1] -1.95% | [2] -8.1% | [3] -1.2% | [4] -2.3% | [5] -1.15% | [6] 6.3%

Nc1ccc(C(C(=O)O)c2ccccc2)cc1 (stereo unspecified)
inactive: [1] 10.4% | [2] 15.8% | [3] 12.6% | [4] 1.4% | [5] 20.1% | [6] 10.9%

CC(=O)OCC(=O)C1(C)CCC2(C)CCC3(C)C(=CC(=O)C4C5(C)CCC(=O)C(C)(C)C5CCC43C)C2C1 (stereo unspecified)
inactive: [1] -2.95% | [2] -30.8% | [3] 2.7% | [4] -2.25% | [5] 13.7% | [6] 15.4%

CCN(CC)c1ccc(/C=C2\CCc3ccc([N+](=O)[O-])cc3C2=O)cc1
inactive: [1] 1.95% | [2] -14.7% | [3] 6.2% | [4] -3.75% | [5] 3.8% | [6] -7.95%

COc1ccccc1C(O)C(C)(C)C (stereo unspecified)
inactive: [1] 50.9% | [2] 2.45% | [3] 7.5% | [4] 8.9% | [5] 8.4% | [6] 28.9%

CC(C)CC(NC(=O)c1ccccc1C(=O)O)C(N)=O (stereo unspecified)
inactive: [1] -6.7% | [2] 3.5% | [3] 6.65% | [4] -0.15% | [5] 6.2% | [6] -19%

Cc1cc(S(=O)(=O)Nc2n[nH]c(Nc3ccccc3)n2)c(SCC(=O)O)cc1Cl
inactive: [1] 11.3% | [2] 52.8% | [3] 51.2% | [4] -0.25% | [5] -4.2% | [6] 23.1%

O=[N+]([O-])c1ccc(Cl)cc1N/N=C/c1cccs1
inactive: [1] -46.1% | [2] -40.2% | [3] -40.8% | [4] -9.5% | [5] -30.8% | [6] -31.8%

CCOc1cc([N+](=O)[O-])c(OCC)cc1Cl
inactive: [1] -24.6% | [2] -53.5% | [3] -19.9% | [4] 11% | [5] -17.6% | [6] -29.6%

Cc1ccc(/C(O)=C/C(=O)C(=O)NC23CC4CC(CC(C4)C2)C3)cc1
inactive: [1] 36.9% | [2] 15.3% | [3] 32.4% | [4] 24.9% | [5] 15.8% | [6] 23.4%

CC1(C)CC(=O)C(C=NC(=O)c2ccncc2)=C(O)C1
inactive: [1] -25.1% | [2] 19.7% | [3] -3.55% | [4] -3.8% | [5] 14.9% | [6] -40.4%

Cc1cc(=O)[nH]c(=S)n1-c1nc2ccccc2o1
inactive: [1] -11.2% | [2] 7.65% | [3] -0.8% | [4] -9.55% | [5] -27.6% | [6] 12.8%

C(=C\c1ccc(-c2ccccc2)cn1)/c1ccccc1
inactive: [1] -8.5% | [2] -15.8% | [3] -3.45% | [4] -26.6% | [5] 24.8% | [6] -12%

c1ccc(COCCc2ccccn2)cc1
inactive: [1] -5.3% | [2] -19.9% | [3] -3.85% | [4] -26.1% | [5] -22.2% | [6] -20.4%

Cc1oc(C)c2c(N=Nc3ccc([N+](=O)[O-])cc3[N+](=O)[O-])c3ccccc3c(O)c12
inactive: [1] 25% | [2] 25.1% | [3] 11.4% | [4] -27.6% | [5] 37.5% | [6] 49.6%

CS(=O)(=O)OC[C@@H]1C2CCC(C2)[C@@H]1COS(C)(=O)=O
inactive: [1] -8.45% | [2] -12.8% | [3] 1.5% | [4] -52.8% | [5] -3.5% | [6] -14.2%

Clc1ccc(C2=NON(c3ncccn3)C3N=CC=CN23)cc1 (stereo unspecified)
inactive: [1] 9.7% | [2] -20.8% | [3] 0.55% | [4] -6.75% | [5] 0.05% | [6] 19%

NCCCCCOCCCCCN
inactive: [1] 3.4% | [2] -0.25% | [3] -7% | [4] -8.1% | [5] 3.8% | [6] -1.65%

O=C(NNC(=O)c1ccc2ccccc2c1)c1ccc(F)cc1
inactive: [1] 4.05% | [2] 0.9% | [3] 3.8% | [4] 3.05% | [5] 10.2% | [6] 10.2%

From PubChem BioAssay (NCI)
